Results filed as inconclusive are left out. Unmarked numbers belong to inactive results. Active and inactive are the calls of the source. The call rests on the fitted dose curve; in most records, active means well fitted curve in either direction with a large enough effect (not every such curve was filed as active); inconclusive means small, poorly fitted or top-dose-only effect, or another doubt; inactive means flat fitted curve, though single readings scatter.
On the % scale 0 is the no-effect control and ±100 the full control effect.

A short description of one assay: AP1 Signaling Pathway (AID 357).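 Further: ME-180 reporter cells stimulated with EGF at its EC50 level.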 The settings on record: ME-180 (cervical carcinoma) AP-1-bla reporter, EGF-induced, beta-lactamase ratio, 5 h; at 17.2 µM (top of the series) unless noted. In a few lines:
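A ratiometric CCF4 readout (405 nm excitation; 460 and 530 nm emission) quantified AP-1-driven beta-lactamase in ME-180 cells after 5 h with compound and EC50 EGF; AC50 values were derived for activators and inhibitors.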
For `CN(C)c1nc2sc3c(c2c(=O)n1C)CC(C)(C)OC3`, the activity change, negative = inhibition is -6.89%.
Still for that read-out and setting: the figure for `Cc1cccc(N2CC(=O)N(c3cccc(C)c3)CC2=O)c1` is 5.22%.
The same measure, in the same setting: the figure for `CC(C)(C)n1nnc(CCc2nnn(C(C)(C)C)n2)n1` is 1.01%; for `CCOC(=O)c1c(N)sc2c1CCC1C(=O)N(C3CCCCC3)C(=O)C21` (stereo not given) it is -12.9%.
Still for that read-out and setting: then `CC(C)C1Cc2c(C#N)c(N)n(C)c(=S)c2CO1` (stereo not given), with -4.25%; and `CC(=O)c1ccc(O)c(CO)c1`, with 12.6%.
Turning to `Cc1ccc(-n2c(SCC(=O)NCc3ccco3)nc3nc4c(cc3c2=O)COC(C)(C)C4)cc1`, the activity change, negative = inhibition is -7.85%.
The same measure, in the same setting: the figure for `c1ccc2c(c1)CCC[C@H]2C1=NCCN1` is 4.49% [at 38 µM]; for `O=C(NC1CCCCC1)Nn1c(-c2ccccc2)nc2ccccc2c1=O` it is -2.78%.
Same read-out and setting: then `COc1ccccc1C1/C(=C(\O)c2ccc3c(c2)OCCO3)C(=O)C(=O)N1CCCN(C)C` (stereo not given), with 8.19%; and `Cc1cc(C)nc(NC2=NCC(=O)N2c2ccc(Cl)cc2)n1`, with 0.0978%; and `Oc1ccccc1CNn1cnnc1`, with -0.712%.
Same read-out and setting: the figure for `CCCC(CCC(=O)Nc1ccc(C(=O)OCC)cc1)C(=O)O` (stereo not given) is 4.36%; for `CCC[C@H]1C[C@H](C(=O)N[C@@H]([C@H]2O[C@@H](SC)[C@@H](O)[C@@H](O)[C@@H]2O)[C@H](C)Cl)N(C)C1` it is -4.04%; for `COC(=O)C1=C(N)Oc2cc(C)[nH]c(=O)c2C1c1ccncc1` (stereo not given) it is -8.66%.
Turning to `CCN1CCC[C@@H]1CNC(=O)c1c(O)c(Cl)cc(Cl)c1OC`, the activity change, negative = inhibition is 10.6% [at 38 µM].
As to `CC(=O)Oc1oc(-c2ccccc2)nc1/C=N/c1ccccn1`, the activity change, negative = inhibition is -71.1%.
Same read-out and setting: the figure for `CC(C)(C)C1=Nn2c(nnc2-c2ccccn2)SC1` is 4.11%; for `O=C(O)CC(C(=O)OCC1CCCO1)N1CCOCC1` (stereo not given) it is 9.13%.
On the same count and under the same terms, then `COc1ccc(C2=Nn3c(nnc3-c3ccccn3)SC2)cc1OC`, with -18.1%.
Still for that read-out and setting: the figure for `CCOc1ccc(/C(O)=C2/C(=O)C(=O)N(CCN(CC)CC)C2c2ccco2)cc1` (stereo not given) is -1.27%.
In the case of `Cc1cc2ccccc2cc(C)c1=O`, the activity change, negative = inhibition was 9.45%.
The same measure, in the same setting: the figure for `CSc1nc2sc3c(c2c(=O)n1C1CCCCC1)CCN(C)C3` is -0.967%; for `CN1[C@@H]2CC(OC(=O)[C@@H](CO)c3ccccc3)C[C@H]1[C@H]1O[C@H]12` (stereo not given in full) it is 4.86% [at 38 µM]; for `CCCCNC(=O)c1cc2n(n1)C(C(F)(F)F)CC(c1ccccc1)N2` (stereo not given) it is -14.9%.
As for `COc1cc(-c2cc(C(F)(F)F)n3ncc(C(=O)O)c3n2)cc(OC)c1OC`, the activity change, negative = inhibition was 3.69%.
The same measure, in the same setting: then `COC(=O)c1sc(NC(C)=O)c(C(=O)OC)c1C`, with 2.69%; and `O=C1CC(c2ccccc2)n2nc(NS(=O)(=O)c3ccccc3)nc2N1` (stereo not given), with 22.4%.
Same read-out and setting: then `COC(=O)c1ccc(C2NC(C(=O)O)CS2)cc1` (stereo not given), with 5.95%; and `COCCNc1nc2c(c(=O)n(Cc3ccc(OC)cc3)c(=O)n2C)n1C`, with -10.1%.
For the compound `CC(C)CC(NC(=O)OC(C)(C)C)C(=O)NCc1ccccc1` (stereo not given), the activity change, negative = inhibition was -7.56%.
On the same count and under the same terms, then `CCCCOc1ccc(C(=O)Nc2ccc(N3CCN(C(C)=O)CC3)cc2)cc1`, with -6.71%.
Same read-out and setting: the figure for `O=C(NC[C@@H]1CCCCN1)c1cc(OCC(F)(F)F)ccc1OCC(F)(F)F` is -1.96%.
For `COc1cc(C2C3C(=O)N(c4ccc(F)cc4)C(=O)C3ON2c2ccccc2)ccc1O` (stereo not given), the activity change, negative = inhibition was -17.6%.
On the same count and under the same terms, then `O=c1[nH]cnc2cc(-c3ccccc3)sc12`, with -9.08%; and `O=C(NO)c1ccccc1O`, with -4.21%; and `Cc1cc(CC(=O)O)c(C)cc1CC(=O)O`, with 11.9%.
Same read-out and setting: then `CC(=O)Nc1ccccc1O`, with 0.55%.
As to `Cc1ccc(SCc2[nH]nc3c2C(c2ccc(C)o2)C(C#N)=C(N)O3)cc1` (stereo not given), the activity change, negative = inhibition is -23.1%.
Turning to `O=C1C2ON(c3ccccc3)C(c3cccnc3)C2C(=O)N1Cc1ccccc1` (stereo not given), the activity change, negative = inhibition was -15.2%.

A further assay in a line: NFAT Signaling Pathway (AID 444).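 Further: carbachol stimulus at about its EC50 of 1 µM final.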 As to conditions: Jurkat NFAT-bla M1, carbachol, beta-lactamase ratio, 5 h; at 17.2 µM (top of the series) unless noted. In outline:
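Jurkat cells with NFAT-driven β-lactamase reporter and co-expressed M1 receptor, stimulated with carbachol (final 1 uM, ~EC50), compound titration, 5 h at 37 °C. CCF4 loaded 1 h at RT; 460/530 nm ratio gave %activity and AC50.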
For the compound `CN(C)c1nc2sc3c(c2c(=O)n1C)CC(C)(C)OC3`, the activity change, negative = inhibition is -2.36%.
On the same count and under the same terms, the figure for `Cc1cccc(N2CC(=O)N(c3cccc(C)c3)CC2=O)c1` is 5.99%; for `CC(C)(C)n1nnc(CCc2nnn(C(C)(C)C)n2)n1` it is -17.9%; for `CCOC(=O)c1c(N)sc2c1CCC1C(=O)N(C3CCCCC3)C(=O)C21` (stereo not given) it is -2.94%.
Same read-out and setting: the figure for `CC(C)C1Cc2c(C#N)c(N)n(C)c(=S)c2CO1` (stereo not given) is -23.6%.
Same read-out and setting: then `CC(=O)c1ccc(O)c(CO)c1`, with -1.78%; and `Cc1ccc(-n2c(SCC(=O)NCc3ccco3)nc3nc4c(cc3c2=O)COC(C)(C)C4)cc1`, with -16.8%; and `c1ccc2c(c1)CCC[C@H]2C1=NCCN1`, with -2.65% [at 38 µM].
In the case of `O=C(NC1CCCCC1)Nn1c(-c2ccccc2)nc2ccccc2c1=O`, the activity change, negative = inhibition was -2.06%.
Same read-out and setting: then `COc1ccccc1C1/C(=C(\O)c2ccc3c(c2)OCCO3)C(=O)C(=O)N1CCCN(C)C` (stereo not given), with -5.11%; and `Cc1cc(C)nc(NC2=NCC(=O)N2c2ccc(Cl)cc2)n1`, with -13.8%.
Still for that read-out and setting: then `Oc1ccccc1CNn1cnnc1`, with 15.6%.
On to `CCCC(CCC(=O)Nc1ccc(C(=O)OCC)cc1)C(=O)O` (stereo not given), for which the activity change, negative = inhibition was 0.831%.
On the same count and under the same terms, then `CCC[C@H]1C[C@H](C(=O)N[C@@H]([C@H]2O[C@@H](SC)[C@@H](O)[C@@H](O)[C@@H]2O)[C@H](C)Cl)N(C)C1`, with 0.269%; and `COC(=O)C1=C(N)Oc2cc(C)[nH]c(=O)c2C1c1ccncc1` (stereo not given), with 2.47%.
As to `CCN1CCC[C@@H]1CNC(=O)c1c(O)c(Cl)cc(Cl)c1OC`, the activity change, negative = inhibition is 2.12% [at 38 µM].
On the same count and under the same terms, the figure for `CC(=O)Oc1oc(-c2ccccc2)nc1/C=N/c1ccccn1` is -130% (active); for `CC(C)(C)C1=Nn2c(nnc2-c2ccccn2)SC1` it is 0.351%.
Same read-out and setting: then `O=C(O)CC(C(=O)OCC1CCCO1)N1CCOCC1` (stereo not given), with -2.84%; and `COc1ccc(C2=Nn3c(nnc3-c3ccccn3)SC2)cc1OC`, with 23.1%; and `CCOc1ccc(/C(O)=C2/C(=O)C(=O)N(CCN(CC)CC)C2c2ccco2)cc1` (stereo not given), with -3.29%.
The same measure, in the same setting: the figure for `Cc1cc2ccccc2cc(C)c1=O` is -28.3%.
For the compound `CSc1nc2sc3c(c2c(=O)n1C1CCCCC1)CCN(C)C3`, the activity change, negative = inhibition is -81.1% (active).
Same read-out and setting: then `CN1[C@@H]2CC(OC(=O)[C@@H](CO)c3ccccc3)C[C@H]1[C@H]1O[C@H]12` (stereo not given in full), with -57.6% [at 38 µM] (active); and `CCCCNC(=O)c1cc2n(n1)C(C(F)(F)F)CC(c1ccccc1)N2` (stereo not given), with 11.1%.
Still for that read-out and setting: the figure for `COc1cc(-c2cc(C(F)(F)F)n3ncc(C(=O)O)c3n2)cc(OC)c1OC` is 3.34%; for `COC(=O)c1sc(NC(C)=O)c(C(=O)OC)c1C` it is 2.63%.
With `O=C1CC(c2ccccc2)n2nc(NS(=O)(=O)c3ccccc3)nc2N1` (stereo not given), the activity change, negative = inhibition was -10.9%.
Still for that read-out and setting: then `COC(=O)c1ccc(C2NC(C(=O)O)CS2)cc1` (stereo not given), with 6.25%.
The same measure, in the same setting: then `COCCNc1nc2c(c(=O)n(Cc3ccc(OC)cc3)c(=O)n2C)n1C`, with -7.8%; and `CC(C)CC(NC(=O)OC(C)(C)C)C(=O)NCc1ccccc1` (stereo not given), with -25.8%; and `CCCCOc1ccc(C(=O)Nc2ccc(N3CCN(C(C)=O)CC3)cc2)cc1`, with 11.1%.
Consider `O=C(NC[C@@H]1CCCCN1)c1cc(OCC(F)(F)F)ccc1OCC(F)(F)F`, for which the activity change, negative = inhibition was -7.71%.
On the same count and under the same terms, the figure for `COc1cc(C2C3C(=O)N(c4ccc(F)cc4)C(=O)C3ON2c2ccccc2)ccc1O` (stereo not given) is 0.386%; for `O=c1[nH]cnc2cc(-c3ccccc3)sc12` it is 3.27%.
Same read-out and setting: the figure for `O=C(NO)c1ccccc1O` is -9.27%.
The same measure, in the same setting: the figure for `Cc1cc(CC(=O)O)c(C)cc1CC(=O)O` is 2.75%; for `CC(=O)Nc1ccccc1O` it is 16%.
In the case of `Cc1ccc(SCc2[nH]nc3c2C(c2ccc(C)o2)C(C#N)=C(N)O3)cc1` (stereo not given), the activity change, negative = inhibition is -18.9%.
The same measure, in the same setting: then `O=C1C2ON(c3ccccc3)C(c3cccnc3)C2C(=O)N1Cc1ccccc1` (stereo not given), with -1.42%.

The record behind these values is PubChem BioAssay (NCATS).
